Source: the supplement of paper PMC8728848
The full list was thinned out, with the strongest signals kept by preference.

What was measured:
Assay in all cases: glycan array binding signal (z-score within array); higher = stronger binding
Conditions in all cases: glycan notation: IUPAC condensed, linker removed
[1] = biological target: Fuc(a1-2)Gal
In short: (§1)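 Glycan array data came from 3228 arrays in the Consortium for Functional Glycomics database, and only arrays with an available protein sequence were kept. Glycan names were put into IUPAC-condensed notation, and columns mapping to the same glycan were averaged. The binding signal is a within-array Z-score, averaged across arrays of one protein sequence run at different concentrations or buffers and across linkers. A negative Z-score can be read as non-binding.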

[2] = biological target: Fuc(a1-2)Gal(b1-4)GlcNAc(b1-3)Gal(b1-4)GlcNAc
In short: as §1

[3] = biological target: Fuc(a1-2)Gal(b1-4)GlcNAc(b1-3)[Fuc(a1-2)Gal(b1-4)GlcNAc(b1-6)]GalNAc
In short: as §1

[4] = biological target: Fuc(a1-2)[Gal(a1-3)]Gal(b1-3)GlcNAc(b1-3)GalNAc
In short: as §1

[5] = biological target: Fuc(a1-2)[Gal(a1-3)]Gal(b1-4)GlcNAc(b1-2)Man(a1-3)[Fuc(a1-2)[Gal(a1-3)]Gal(b1-4)GlcNAc(b1-2)Man(a1-6)]Man(b1-4)GlcNAc(b1-4)GlcNAc
In short: as §1

[6] = biological target: Fuc(a1-2)[Gal(a1-4)]Gal(b1-4)GlcNAc
In short: as §1

[7] = biological target: Fuc(a1-2)[GalNAc(a1-3)]Gal
In short: as §1

[8] = biological target: Fuc(a1-2)[GalNAc(a1-3)]Gal(b1-3)GlcNAc(b1-3)GalNAc
In short: as §1

[9] = biological target: Fuc(a1-2)[GalNAc(a1-3)]Gal(b1-4)GlcNAc(b1-3)Gal(b1-4)GlcNAc
In short: as §1

[10] = biological target: Fuc(a1-2)[GalNAc(a1-3)]Gal(b1-4)GlcNAc(b1-3)GalNAc
In short: as §1

[11] = biological target: Fuc(a1-3)GlcNAc
In short: as §1

[12] = biological target: Fuc(a1-3)[Gal(b1-4)]GlcNAc(b1-2)Man
In short: as §1

[13] = biological target: Gal(a1-3)Gal(b1-3)GlcNAc(b1-6)GalNAc
In short: as §1

[14] = biological target: Gal(a1-3)Gal(b1-4)Glc
In short: as §1

[15] = biological target: Gal(b1-3)Gal
In short: as §1

[16] = biological target: Gal(b1-3)GalNAc(b1-3)Gal(a1-4)Gal(b1-4)Glc
In short: as §1

[17] = biological target: Gal(b1-3)GlcNAc(b1-2)Man(a1-3)[Gal(b1-3)GlcNAc(b1-2)Man(a1-6)]Man(b1-4)GlcNAc(b1-4)GlcNAc
In short: as §1

[18] = biological target: Gal(b1-3)GlcNAc(b1-3)Gal(b1-3)GlcNAc
In short: as §1

[19] = biological target: Gal(b1-3)GlcNAc(b1-3)Gal(b1-4)GlcNAc(b1-2)[Gal(b1-3)GlcNAc(b1-3)Gal(b1-4)GlcNAc(b1-6)]Man(a1-6)[Gal(b1-3)GlcNAc(b1-3)Gal(b1-4)GlcNAc(b1-2)Man(a1-3)]Man(b1-4)GlcNAc(b1-4)[Fuc(a1-6)]GlcNAc
In short: as §1

[20] = biological target: Gal(b1-4)GlcNAc(b1-2)Man(a1-3)[Gal(b1-4)GlcNAc(b1-2)Man(a1-6)]Man(b1-4)GlcNAc(b1-4)GlcNAc
In short: as §1

[21] = biological target: Gal(b1-4)GlcNAc(b1-2)Man(a1-6)[Man(a1-3)]Man(b1-4)GlcNAc(b1-4)GlcNAc
In short: as §1

[22] = biological target: Gal(b1-4)GlcNAc(b1-2)[Gal(b1-4)GlcNAc(b1-6)]Man(a1-6)[Gal(b1-4)GlcNAc(b1-2)Man(a1-3)]Man(b1-4)GlcNAc(b1-4)GlcNAc
In short: as §1

[23] = biological target: Gal(b1-4)GlcNAc(b1-3)Gal(b1-4)GlcNAc(b1-2)[Gal(b1-4)GlcNAc(b1-3)Gal(b1-4)GlcNAc(b1-6)]Man(a1-6)[Gal(b1-4)GlcNAc(b1-3)Gal(b1-4)GlcNAc(b1-2)Man(a1-3)]Man(b1-4)GlcNAc(b1-4)GlcNAc
In short: as §1

[24] = biological target: Gal(b1-4)GlcNAc(b1-3)Gal(b1-4)GlcNAc(b1-3)Gal(b1-4)GlcNAc
In short: as §1

[25] = biological target: Gal(b1-4)GlcNAc(b1-3)Gal(b1-4)GlcNAc(b1-3)Gal(b1-4)GlcNAc(b1-2)Man(a1-3)[Gal(b1-4)GlcNAc(b1-3)Gal(b1-4)GlcNAc(b1-3)Gal(b1-4)GlcNAc(b1-2)Man(a1-6)]Man(b1-4)GlcNAc(b1-4)GlcNAc
In short: as §1

[26] = biological target: Gal(b1-4)GlcNAc(b1-3)Gal(b1-4)GlcNAc(b1-3)Gal(b1-4)GlcNAc(b1-3)Gal(b1-4)GlcNAc(b1-2)Man(a1-3)[Gal(b1-4)GlcNAc(b1-3)Gal(b1-4)GlcNAc(b1-3)Gal(b1-4)GlcNAc(b1-3)Gal(b1-4)GlcNAc(b1-2)Man(a1-6)]Man(b1-4)GlcNAc(b1-4)[Fuc(a1-6)]GlcNAc
In short: as §1

[27] = biological target: Gal(b1-4)GlcNAc(b1-3)Gal(b1-4)GlcNAc(b1-3)Gal(b1-4)GlcNAc(b1-3)Gal(b1-4)GlcNAc(b1-2)[Gal(b1-4)GlcNAc(b1-3)Gal(b1-4)GlcNAc(b1-3)Gal(b1-4)GlcNAc(b1-3)Gal(b1-4)GlcNAc(b1-6)]Man(a1-6)[Gal(b1-4)GlcNAc(b1-3)Gal(b1-4)GlcNAc(b1-3)Gal(b1-4)GlcNAc(b1-3)Gal(b1-4)GlcNAc(b1-2)Man(a1-3)]Man(b1-4)GlcNAc(b1-4)[Fuc(a1-6)]GlcNAc
In short: as §1

[28] = biological target: Gal(b1-4)GlcNAc(b1-3)Gal(b1-4)GlcNAc(b1-3)Gal(b1-4)GlcNAc(b1-3)Gal(b1-4)GlcNAc(b1-3)Gal(b1-4)GlcNAc(b1-3)Gal(b1-4)GlcNAc(b1-2)Man(a1-3)[Gal(b1-4)GlcNAc(b1-3)Gal(b1-4)GlcNAc(b1-3)Gal(b1-4)GlcNAc(b1-3)Gal(b1-4)GlcNAc(b1-3)Gal(b1-4)GlcNAc(b1-3)Gal(b1-4)GlcNAc(b1-2)Man(a1-6)]Man(b1-4)GlcNAc(b1-4)GlcNAc
In short: as §1

B1: MtEccB1 (Mycobacterium tuberculosis H37Rv), O69734 (protein)
chain: MGLRLTTKVQVSGWRFLLRRLEHAIVRRDTRMFDDPLQFYSRSIALGIVVAVLILAGAALLAYFKPQGKLGGTSLFTDRATNQLYVLLSGQLHPVYNLTSARLVLGNPANPATVKSSELSKLPMGQTVGIPGAPYATPVSAGSTSIWTLCDTVARADSTSPVVQTAVIAMPLEIDASIDPLQSHEAVLVSYQGETWIVTTKGRHAIDLTDRALTSSMGIPVTARPTPISEGMFNALPDMGPWQLPPIPAAGAPNSLGLPDDLVIGSVFQIHTDKGPQYYVVLPDGIAQVNATTAAALRATQAHGLVAPPAMVPSLVVRIAERVYPSPLPDEPLKIVSRPQDPALCWSWQRSAGDQSPQSTVLSGRHLPISPSAMNMGIKQIHGTATVYLDGGKFVALQSPDPRYTESMYYIDPQGVRYGVPNAETAKSLGLSSPQNAPWEIVRLLVDGPVLSKDAALLEHDTLPADPSPRKVPAGASGAP
In the case of B1, the “glycan array binding signal (z-score)” value [1] is reported as -0.548, the “glycan array binding signal (z-score)” value [2] is reported as -0.199 and the “glycan array binding signal (z-score)” value [3] is reported as -0.809. The “glycan array binding signal (z-score)” value [4] was 0.379, the “glycan array binding signal (z-score)” value [5] was -0.471 and the “glycan array binding signal (z-score)” value [6] was -1.08. The “glycan array binding signal (z-score)” value [7] was -0.459, the “glycan array binding signal (z-score)” value [8] was 0.901 and the “glycan array binding signal (z-score)” value [9] was -1.03. For the same binder, the “glycan array binding signal (z-score)” value [10] was -0.767, the “glycan array binding signal (z-score)” value [11] was -1.29 and the “glycan array binding signal (z-score)” value [12] was -0.707. For the same binder, the “glycan array binding signal (z-score)” value [13] was -0.407, the “glycan array binding signal (z-score)” value [14] was 0.359 and the “glycan array binding signal (z-score)” value [15] was 0.485. The “glycan array binding signal (z-score)” value [16] was -0.784, the “glycan array binding signal (z-score)” value [17] was 2.58 and the “glycan array binding signal (z-score)” value [18] was 0.213. The “glycan array binding signal (z-score)” value [19] was 1.6, the “glycan array binding signal (z-score)” value [20] was -1.33 and the “glycan array binding signal (z-score)” value [21] was 2.86. For the same binder, the “glycan array binding signal (z-score)” value [22] was -0.552, the “glycan array binding signal (z-score)” value [23] was 2.86 and the “glycan array binding signal (z-score)” value [24] was 2.06. The “glycan array binding signal (z-score)” value [25] was 0.867, the “glycan array binding signal (z-score)” value [26] was 1.01 and the “glycan array binding signal (z-score)” value [27] was 1.93. The “glycan array binding signal (z-score)” value [28] was 2.86.
